# Only a selection was taken, and hits are over-represented in it overall.
# Vaccinia mCherry: qHTS for Stage-Specific Inhibitors of Vaccinia Orthopoxvirus: mCherry Reporter Primary qHTS; Vaccinia virus mCherry reporter infection, fluorescence; Potency, µM (series often up to 36.5 µM), most hits filed as inhibitors; 310,000 compounds, 0.63% hits; AID 720579, 2013; calls by dose curve; tested in A549 cells; also: nearly all actives have a fitted effect of over 35% in size
# Shiga toxin inh: A qHTS for Small Molecule Inhibitors of Shiga Toxin. Vero cells, Shiga toxin protein synthesis inhibition reporter. inhibition, % at 38.7 µM. 290,000 compounds, 9.2% hits. AID 2315, 2010; in the data active = inhibition mostly above about 28%, no sharp cut-off; inactive = mostly below about 43%
# CHX counter: Cycloheximide Counterscreen for Small Molecule Inhibitors of Shiga Toxin. max response, %. 300,000 compounds, 12% hits. cell reporter, cycloheximide protein synthesis inhibition counterscreen. AID 2314, 2010; in the data active = max response mostly above about 13%, no sharp cut-off; inactive = mostly below about 14%; also: read at 38.3 µM for the half of the compounds with a filed dose
# Vaccinia Venus: qHTS for Stage-Specific Inhibitors of Vaccinia Orthopoxvirus: Venus Reporter Primary qHTS; Vaccinia virus Venus reporter expression, fluorescence; Potency, µM (titrated, usually from 36.5 µM), usual class: inhibitors; 330,000 compounds, 0.46% hits; AID 720580, 2013; calls by dose curve; tested in A549 cells; also: nearly all actives have a fitted effect of over 30% in size
# Marburg entry inh: qHTS for inhibitors of binding or entry into cells for Marburg Virus; Marburg virus pseudotyped entry inhibition, cell reporter; Potency, µM (doses to about 37.8 µM), actives largely listed as inhibitors; 300,000 compounds, 1.8% hits; AID 540276, 2011; calls by dose curve; tested in HEK293 cells
# Lassa entry inh: qHTS for Inhibitors of binding or entry into cells for Lassa Virus. Lassa virus pseudotype entry inhibition, cell reporter. Potency, µM (doses to about 37.9 µM), most hits filed as inhibitors. 300,000 compounds, 1.2% hits; calls by dose curve; tested in HEK293 cells; also: nearly all actives have a fitted effect of over 50% in size
# Hits are given with their value; - = inactive; ? = inconclusive; . = no result given; + = active, no number; [ ] = another dose, or the depositor's remark.
SMILES,Vaccinia mCherry,Shiga toxin inh,CHX counter,Vaccinia Venus,Marburg entry inh,Lassa entry inh
COC(=O)C(=O)Nc1cccc2cccnc12,.,-,-,.,.,.
Cc1cccnc1NC(=O)/C=C/c1ccc2c(c1)OCO2,-,85,50,-,-,-
CCOc1ccc(NC(=O)Nc2cccnc2)cc1,-,60,25,-,-,-
Cc1nc(SCC(=O)Nc2nsc(-c3ccc(C(C)(C)C)cc3)n2)c2c3c(sc2n1)CCCC3,-,.,.,-,-,-
CN(C)c1ccc(NC(=O)N2CCOCC2)cc1,-,71.7,39.4,-,-,-
CCC(NC(=O)c1ccccc1NC(=O)c1ccc(OC)cc1)C(=O)N1CCCC1 (centres undefined),.,34,46,.,-,-
O=C(COc1ccccc1-c1ccccc1)N/N=C/c1cccnc1,.,-,-,.,.,.
O=c1[nH]c(Cc2ccccc2)nc2c1oc1ccccc12,.,-,-,.,-,-
O=S1(=O)CC(N2CCN(CCO)CC2)CN1Cc1cn(Cc2ccccc2)nn1 (centres undefined),-,.,.,-,.,.
CCC(C)[C@H]1CNC(=O)C(=O)N1CCc1cccc(F)c1 (some centres undefined),-,.,.,-,.,.
CC(C)(C)OC(=O)N(c1cccc2cccnc12)S(=O)(=O)c1ccccc1Br,.,-,-,.,.,.
CCOC(=O)Cc1csc(NC(=O)c2ccc(Br)o2)n1,-,36,38,-,-,-
O=C1CCCC/C1=C/Nc1ccc(C(=O)O)cc1,.,-,29.7,.,?,-
COc1ccc(OC)c(CNC(=O)CCCn2nc(C)c3c(C)n(-c4ccc(C)cc4)nc3c2=O)c1,-,.,.,-,.,-
COc1ccccc1CCNC(=O)Cn1ccc2cc(S(=O)(=O)N3CCCCC3)ccc21,-,.,.,-,.,-
Cc1ccc(C(O)c2ncc(-c3ccccc3C)[nH]2)cc1F (centres undefined),-,.,.,?,.,.
O=C(NCC(c1cccnc1)N1CCN(Cc2ccccc2)CC1)C(=O)Nc1cccc(F)c1 (centres undefined),-,.,.,-,.,?
COc1cc(OC)cc(-c2nnc(NC(=O)CCS(=O)(=O)c3ccccc3)o2)c1,6.3µM,.,.,?,-,-
Cc1ccc(CSc2cn(CC(=O)N3CCCC3)c3ccccc23)cc1,-,.,.,-,.,-
O=C(NCCCl)c1ccc(OCc2ccccc2)cc1Cl,.,66.0,34.2,.,.,.
O=C(O)c1cccc(NC(=S)NC(=O)c2ccc3ccccc3c2)c1,-,71,42,-,?,0.79µM
Cn1c(Nc2ccccc2)nc2ccccc21,.,-,25.2,.,.,.
CCc1nc2c(OCc3ccccc3C)cccn2c1N(C)C(=O)C(C)C,-,.,.,-,.,.
Cc1ccc(C(=O)Nc2cccc(C(=O)O)c2)cc1S(=O)(=O)N1CCOCC1,-,-,24,-,?,?
Cc1ccc(NC(=S)/C(=C(\[O-])c2ccc(Cl)s2)[n+]2cccc(CO)c2)cc1C,-,68,40,-,?,-
SMILES,Vaccinia mCherry,Shiga toxin inh,CHX counter,Vaccinia Venus,Marburg entry inh,Lassa entry inh
COc1ccccc1OCC(=O)Nc1nc(C)c(C)s1,-,91.1,27.0,-,?,12.6µM
O=C(/C=C/c1cccs1)NNC(=O)c1cccc([N+](=O)[O-])c1,?,.,.,-,-,-
CC(=O)c1cccc(NC(=S)NC(=O)c2ccc(C)cc2)c1,-,88,40,-,-,?
CCN(CC)CCCNC(=O)C1CCN(S(=O)(=O)CC)CC1,-,.,.,-,.,-
CN(C)S(=O)(=O)c1cccc(NC(=O)c2ccc(COc3ccccc3)cc2)c1,-,-,-,-,8.9µM,?
NNC(=O)CSc1cccc2cccnc12,-,-,-,-,-,?
N#CCCn1cc(C(=O)CN2C(=O)NC3(CCCCCC3)C2=O)c2ccccc21,-,.,.,-,?,-
O=C(CNCc1ccccc1)Nc1ccc(Oc2ccccc2)cc1,-,-,-,-,?,-
O=C(Cn1cc2c(n1)CCCCC2)N1CCCCC1,-,-,18,-,?,-
CCOc1ccc(C(=O)C[n+]2cccc3cc(C)ccc32)cc1,-,-,-,-,7.1µM,?
CCOC(=O)Cn1cc(/C=N/NC(=O)c2cc3ccccc3o2)c2ccccc21,-,-,26,-,-,?
COc1cc([C@@H]2c3cc4c(cc3[C@H](O)[C@H]3COC(=O)[C@H]23)OCO4)cc(OC)c1OC,?,-,-,?,?,?
Cc1cc(-c2ccc(Cl)cc2)c2cnn(C(C)C)c2n1,.,-,29.6,.,.,.
COc1cccc(NC(=S)NC(=O)/C=C/c2ccc(F)cc2)c1,.,.,-,.,.,.
O=C(NC1(Cc2ccccc2)CCN(Cc2ccc(-c3ccccc3)cc2)C1=O)c1ccccc1 (centres undefined),11µM,.,.,?,-,.
CSc1ccc(/C=N/NC(=O)c2cccs2)cc1,-,66,52,?,?,?
CN(CC(=O)Nc1ccc(Cl)c(C(F)(F)F)c1)C(=O)C1(c2ccccc2)CC1,-,.,.,-,?,-
COc1ccccc1NC=C1C(=O)OC(C)(C)OC1=O,.,82,36,.,-,-
O=C(O)c1cccnc1C(=O)c1ccccc1,-[7.34 µM],.,.,-[7.34 µM],-,-
c1ccc(CSc2nnc(Cc3ccccn3)o2)cc1,.,-,25.2,.,-,-
C[n+]1ccc(/C=C/c2ccccc2O)c2ccccc21,-,-,-,-,-,-
COCCN1C(=O)NC(c2ccco2)C(C(=O)OC)=C1C (centres undefined),.,.,.,.,-,.
COc1ccc(NCc2ccc([N+](=O)[O-])s2)cc1,-,-,21,-,-,-
CC(=O)c1ccc(OCC(O)Cn2nnc3ccccc32)cc1 (centres undefined),-,-,39,-,-,-
CCOc1cccc2c1OC(c1cc(OC)c(OC)c(OC)c1)N1N=C(c3ccc(C)o3)CC21 (centres undefined),-,-,38.8,-,?,-
O=C1C[C@H]2C=CCc3cccc(c32)CN1Cc1ccc(Cl)cc1,-,.,.,-,.,.
CCC1CSC(Nc2ccc(C(=O)/C=C/c3ccc(OC)c(OC)c3)cc2)=N1 (centres undefined),11µM,28,-,?,?,23µM
O=C(NCCn1ccc2ccccc21)c1ccc2c(c1)OCO2,-,63.7,39.5,-,.,.

# Compound activity: PubChem, National Center for Advancing Translational Sciences (NCATS)
